# High-throughput results as filed in PubChem BioAssay.
# Only a sample is shown.
# PostGolgi ctrl: growth of the yeast control strain, post-Golgi counter-screen; AID 738; efflux-deficient yeast background strain, growth absorbance A615, 16 h; inhibition, % at 10 µM; actives 5% (n = 98,000)
# CYP2C9 inhib: human CYP2C9 inhibition. actives 20% (n = 96,000). inhibition, % at 5 µM. CYP2C9 Supersomes, luciferin-H conversion, luminescence. P11712. AID 777;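 active means blocking of liver enzyme CYP2C9 beyond about 50% at 5 µM, limit read from the data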
# CYP2C19 act: cytochrome P450 2C19 (human) activation. activation factor at 5 µM. P33261. AID 1025. 96,000 tested, under 10 active. recombinant CYP2C19, luciferin-H EGE luminescence; stronger effect = higher value; 0 = fully inhibited enzyme, 1 = untreated enzyme;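 active means activation factor of at least 2 at 5 µM in the primary screen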;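 further: 0 = wells with 2.5 mM tranylcypromine and 1 = vehicle-only wells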
# Target sequence (P33261 whole entry, looked up): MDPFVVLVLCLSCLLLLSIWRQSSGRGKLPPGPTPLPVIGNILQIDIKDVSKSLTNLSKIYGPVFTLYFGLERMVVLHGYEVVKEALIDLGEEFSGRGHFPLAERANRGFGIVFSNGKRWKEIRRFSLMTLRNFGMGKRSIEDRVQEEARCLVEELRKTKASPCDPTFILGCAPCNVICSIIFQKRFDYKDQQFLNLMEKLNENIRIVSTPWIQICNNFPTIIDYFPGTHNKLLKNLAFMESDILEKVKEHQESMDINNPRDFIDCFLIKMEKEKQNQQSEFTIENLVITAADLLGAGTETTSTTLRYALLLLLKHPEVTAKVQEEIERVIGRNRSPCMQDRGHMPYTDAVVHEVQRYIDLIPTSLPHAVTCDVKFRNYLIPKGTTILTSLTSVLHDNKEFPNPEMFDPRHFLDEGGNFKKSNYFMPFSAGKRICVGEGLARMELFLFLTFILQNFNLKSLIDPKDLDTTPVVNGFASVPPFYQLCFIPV
# CYP2C9 activ: increases human cytochrome P450 2C9 activity | P11712 | recombinant CYP2C9, luciferin-H conversion, luminescence; stronger effect = higher value; factor 1 = untreated enzyme, 0 = blocked | activation factor at 5 µM | actives 1.4% (n = 96,000) | AID 1024;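 active means activation factor of 2 or more for CYP2C9 at a 5 µM dose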;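 further: 0 = sulfaphenazole-blocked wells and 1 = vehicle-only wells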
# CYP2C19 inhib: inhibitors of human CYP2C19 | P33261 | CYP2C19 Supersomes, luciferin-H EGE luminescence, 30 min | inhibition, % at 5 µM | actives 21% (n = 96,000);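 active means CYP2C19 inhibition above a set limit at 5 µM in the primary screen, cut at about 50% in these data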;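 further: plate controls were negative control wells for no effect and 2.5 mM tranylcypromine positive control for full effect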
# PostGolgi yeast: growth inhibition of a yeast mutant, post-Golgi transport screen | actives 0.9% (n = 98,000) | inhibition, % at 10 µM | post-Golgi transport phenotypic cell assay;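 further: yeast cells grown in 1536-well plates; yeast grown about 18 h at 30C before absorbance read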
# Starred values were filed as active, the others as inactive; . = no result shown. Unless noted, no stated cut-off is given here; in the data, active means inhibition above about 30%; inactive means the rest.
SMILES,PostGolgi ctrl,CYP2C9 inhib,CYP2C19 act,CYP2C9 activ,CYP2C19 inhib,PostGolgi yeast
COc1cccc(OC)c1C(=O)N1CCN(Cc2ccccc2C(F)(F)F)CC1,-1,91*,0.1,0.1,94*,-6
CCCn1c(SCC(=O)N2CCCc3ccccc32)nnc1-c1ccccn1,-1,-8,0.2,1.1,79*,2
CCOC(=O)c1c(C)[nH]c(C(=O)CN2C(=O)NC(C)(c3ccc(C)cc3)C2=O)c1C (configuration not stated),.,75*,0.2,0.3,83*,.
CCOC(=O)c1ccccc1NC(=O)/C(C)=C/C(=O)O,12,-19,1.2,1.2,-18,1
Cc1ccc(NC(=O)N(Cc2cccnc2)Cc2ccco2)cc1C,7,78*,0,0.2,96*,4
Cc1cc(C(=O)NCCCN2CCCC2=O)cs1,1,-6,0.9,1.1,7,5
CCOc1ccc(-c2[nH]ncc2Oc2ccccc2OC)c(O)c1,22,98*,0,0,99*,9
Cc1ccc(S(=O)(=O)NCCSc2nnnn2C)cc1,8,-3,0.6,1,40,-2
CCOC(=O)NC(=O)CN1C(=O)NC(C)(c2ccccc2)C1=O (configuration not stated),-1,6,1.1,0.9,-5,25
Cc1cc(C2=CC(C)(c3cc(C)oc3C)Nc3nc(C(F)(F)F)nn32)c(C)o1 (configuration not stated),5,87*,0.6,0.1,41,-15
CN(Cc1ccccc1)c1ccc(S(=O)(=O)N2CCOCC2)cn1,-4,-37,0.7,1.4,30,-2
Cn1c(=O)c2cc(S(=O)(=O)NCCC(=O)NCCc3ccc(Cl)cc3)ccc2n(C)c1=O,-8,-23,0.9,1.2,11,-5
O=P(O)(O)C(O)C(F)(F)C(F)(F)C(F)(F)C(F)F (configuration not stated),-3,8,1.2,0.9,-16,2
O=C(O)c1ccc(COc2ccccc2Cl)cc1,3,19,0.8,0.8,25,2
COc1ccccc1NC(=O)N1CCCC1C(=O)NC1CCCCC1 (configuration not stated),2,-7,0.8,1.1,18,-2
Cc1ccc2nc(C3CCN(S(=O)(=O)c4ccc5ccccc5c4)CC3)[nH]c2c1,14,-195,0.6,3*,38,6
Cc1noc(C)c1CSc1cc(C)c2ccccc2n1,16,55*,0.1,0.5,86*,-8
Cc1ccc(C(=O)ON=C2CCN(c3ccc([N+](=O)[O-])cc3)CC2)cc1,18,10,1,0.9,1,5
O=C(NC1CCCCC1)N1CCSC1=Nc1ccccc1,50*,23,1,0.8,2,5
CCOC(=O)c1cccc(NC(=O)CSc2nnnn2CC)c1,5,83*,0.4,0.2,55*,-4
O=C(c1ccco1)N1CCN(C(=O)c2ccccc2Oc2ccccc2)CC1,10,.,.,.,.,0
CC(C)NC(=O)c1onc(CSc2ccccc2F)c1C(=O)O,39*,38,0.9,0.6,10,-2
CCc1ccc(C(=O)Cn2ncc(Cl)c(Cl)c2=O)cc1,7,5,0.9,0.9,10,-3
Cc1cc(C)c2ccc(C)[n+]([O-])c2c1O,-15,-252,0.8,3.5*,16,0
COc1ccc(Cl)cc1NC(=O)Nc1ccc(Br)cn1,5,-6,1.1,1.1,-8,22
SMILES,PostGolgi ctrl,CYP2C9 inhib,CYP2C19 act,CYP2C9 activ,CYP2C19 inhib,PostGolgi yeast
N#Cc1ccc(NC(=O)Nc2ccc(Cl)cc2)cc1,74*,7,0.8,0.9,16,16
CCC1CCc2c(sc(NC(=O)CSc3nc(-c4ccco4)cc(C(F)(F)F)n3)c2C#N)C1 (configuration not stated),2,89*,0.3,0.1,69*,-5
CC(CCc1ccco1)NC(=O)Nc1cccc(F)c1 (configuration not stated),5,83*,0.2,0.2,84*,28
Cc1ccc(NC(=O)CSc2nccn2Cc2ccccc2)cc1C,5,-96,0.7,2*,34,-16
Cc1noc(C)c1Cc1ccc(O)cc1,17,31,0.8,0.7,23,16
Cc1ccccc1-c1nc(CS(=O)(=O)CC(=O)N(C)C2CCCCC2)c(C)o1,20,46,0.1,0.5,86*,-4
CCCS(=O)(=O)C(=C1NCCO1)S(=O)(=O)CCC,0,4,0.9,1,7,0
CC(NC(=O)Nc1ccccc1)C(c1cccs1)N1CCN(C)CC1 (configuration not stated),6,-3,1,1,-3,-9
c1ccc(Oc2nc(NCc3ccco3)nc(NCc3ccco3)n2)cc1,-1,-6,0.9,1.1,10,4
COc1ccc2c(c1)c1c(n2C(C)=O)C(OC(C)=O)=NCC1,3,-4,1,1,-2,-3
Cn1cnnc1SCC(=O)NCc1cccc(C(F)(F)F)c1,1,4,0.5,1,48,-1
CS(=O)(=O)Nc1ccc2c3c(cccc13)CC2,.,-147,1,2.5*,4,.
COC(=O)c1c(C)nc2ccccc2c1-c1ccccc1,2,34,0.7,0.7,25,-1
Cc1cc(C)n(-c2nc3ccccc3c(=O)n2OCC(=O)N(C)C)n1,22,-10,1,1.1,-2,-27
CCOc1ccccc1N1CCN(C(=O)C(F)(F)F)CC1,-8,10,0.8,0.9,24,-8
Cc1cc(=O)oc2cc(OC(C)C(=O)N3CCOCC3)ccc12 (configuration not stated),-1,0,1,1,-3,-8
O=C(C1CCCO1)N1CCN(C(c2ccccc2)c2ccccc2)CC1 (configuration not stated),2,3,1.1,1,-11,-2
O=C(NC1CCCC1)C1CCCN1C(=O)Nc1ccccc1Cl (configuration not stated),4,13,0.8,0.9,21,11
Cc1cc(NC(=O)c2cccc(S(=O)(=O)N3CC(c4ccccc4)CC3=O)c2)no1 (configuration not stated),8,-12,0.9,1.1,11,-1
CC1=C(C(=O)OCc2ccccc2)C(c2ccccc2OC(F)F)NC(=O)N1 (configuration not stated),.,15,0.6,0.9,44,.
Cc1ccc(C)c(NC2=C(Cl)C(=O)OC2OC(=O)c2ccco2)c1 (configuration not stated),-1,58*,0.2,0.4,76*,-1
Cc1ccccc1-c1nc(CS(=O)(=O)CC(=O)NCc2ccccc2)c(C)o1,12,8,0.6,0.9,39,-1
O=C(CSc1nc(Nc2ccccc2)nc(N2CCOCC2)n1)Nc1ccccc1Cl,19,97*,0,0,95*,-3
